Results filed as inconclusive are left out. Calls of active or inactive are those of the source. Unless noted, the call rests on the fitted dose curve; in most records, active means well fitted curve in the direction sought with a large enough effect in the repeat runs; inconclusive means weak or mixed curves; inactive means no such curve, though single readings can be large; an effect the other way counts as inactive or inconclusive.
Columns and labels:
[1] = qHTS RealTime-Glo MT Cell Viability Assay in HEK293 cells - 24 hour (AID 1224886); further: nearly all actives have a fitted effect of over 50% in size; further: potency means the concentration at half of the fitted maximal effect; on activity change, negative = cytotoxicity: top concentration of the series differs between compounds
Outline: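 Tox21 10K qHTS, HEK293, 600 cells/well, RealTime-Glo reagent co-dispensed with cells; 5 h preincubation, compound by pintool, 37 C, luminescence at 0–40 h.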

[2] = qHTS RealTime-Glo MT Cell Viability Assay in HEK293 cells - 8 hour (AID 1224887); further: nearly all actives have a fitted effect of over 50% in size; further: potency means the concentration at half of the fitted maximal effect; on activity change, negative = cytotoxicity: top concentration of the series differs between compounds
Outline: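 HEK293 + NanoLuc + prosubstrate, 600 cells/well; 5 h, 37 C/5% CO2; compound 23 nL in DMSO by pintool; 37 C; luminescence read at 0, 8, 16, 24, 32 and 40 h time points.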

[3] = A CellTox Green Cytotoxicity Assay to monitor cytotoxicity in HEK293 cells - 16 hour (AID 1224888); further: nearly all actives have a fitted effect of over 35% in size; further: potency means the concentration at half of the fitted maximal effect
Outline: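 Tox21 screen in HEK293: membrane-impermeant cyanine dye fluoresces on binding dead-cell DNA; compound pinned 5 h post-seeding, plates held at 37 C, signal read repeatedly through 40 h.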

[4] = qHTS RealTime-Glo MT Cell Viability Assay in HepG2 cells - 0 hour (AID 1224889); further: nearly all actives have a fitted effect of over 50% in size; further: potency means the concentration at half of the fitted maximal effect
Outline: (§1)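 Cells + NanoLuc/prosubstrate dispensed (600 cells/well) → 5 h at 37 C/5% CO2 → compounds in DMSO transferred → 40 h incubation at 37 C, luminescence read at 0, 8, 16, 24, 32, 40 h.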

[5] = A CellTox Green Cytotoxicity Assay to monitor cytotoxicity in HepG2 cells - 8 hour (AID 1224890); further: nearly all actives have a fitted effect of over 45% in size; further: potency means the concentration at half of the fitted maximal effect
Outline: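 Measurements at 0, 8, 16, 24, 32 and 40 h of treatment captured CellTox Green fluorescence in HepG2 cells that had been co-plated with reagent and preincubated 5 h at 37 C/5% CO2.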

[6] = qHTS assay to identify small molecule antagonists of the estrogen receptor alpha (ER-alpha) signaling pathway using the BG1 cell line in the presence of 0.1 nM 17-beta-estradiol - cell viability counter screen (AID 1259241); further: nearly all actives have a fitted effect of over 40% in size
Outline: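 The cell line endogenously expresses full-length ER-alpha and carries four EREs driving luciferase. Cells are cultured 5 days hormone-free, treated 22 hr with compounds and 0.1 nM estradiol, then viability is read by fluorescence.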

[7] = qHTS assay to identify small molecule antagonists of the androgen receptor (AR) signaling pathway using the MDA cell line in the presence of 0.5 nM R1881 - cell viability counter screen (AID 1259242); further: nearly all actives have a fitted effect of over 45% in size; further: potency means the concentration at half of the fitted maximal effect
Outline: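 Concentration-response screen of compounds for toxicity in MDA-kb2 reporter cells: 16 hr at 37C with 0.5 nM R1881, endpoint live-cell protease fluorescence measured in the reporter wells.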

[8] = biological target: Androgen receptor (Homo sapiens) (UniProt P10275); experiment: qHTS assay to identify small molecule antagonists of the androgen receptor (AR) signaling pathway using the MDA cell line in the presence of 0.5 nM R1881 (AID 1259243); further: nearly all actives have a fitted effect of over 50% in size; further: potency means the concentration at half of the fitted maximal effect
Chain of Androgen receptor (Homo sapiens) (P10275 whole entry, looked up): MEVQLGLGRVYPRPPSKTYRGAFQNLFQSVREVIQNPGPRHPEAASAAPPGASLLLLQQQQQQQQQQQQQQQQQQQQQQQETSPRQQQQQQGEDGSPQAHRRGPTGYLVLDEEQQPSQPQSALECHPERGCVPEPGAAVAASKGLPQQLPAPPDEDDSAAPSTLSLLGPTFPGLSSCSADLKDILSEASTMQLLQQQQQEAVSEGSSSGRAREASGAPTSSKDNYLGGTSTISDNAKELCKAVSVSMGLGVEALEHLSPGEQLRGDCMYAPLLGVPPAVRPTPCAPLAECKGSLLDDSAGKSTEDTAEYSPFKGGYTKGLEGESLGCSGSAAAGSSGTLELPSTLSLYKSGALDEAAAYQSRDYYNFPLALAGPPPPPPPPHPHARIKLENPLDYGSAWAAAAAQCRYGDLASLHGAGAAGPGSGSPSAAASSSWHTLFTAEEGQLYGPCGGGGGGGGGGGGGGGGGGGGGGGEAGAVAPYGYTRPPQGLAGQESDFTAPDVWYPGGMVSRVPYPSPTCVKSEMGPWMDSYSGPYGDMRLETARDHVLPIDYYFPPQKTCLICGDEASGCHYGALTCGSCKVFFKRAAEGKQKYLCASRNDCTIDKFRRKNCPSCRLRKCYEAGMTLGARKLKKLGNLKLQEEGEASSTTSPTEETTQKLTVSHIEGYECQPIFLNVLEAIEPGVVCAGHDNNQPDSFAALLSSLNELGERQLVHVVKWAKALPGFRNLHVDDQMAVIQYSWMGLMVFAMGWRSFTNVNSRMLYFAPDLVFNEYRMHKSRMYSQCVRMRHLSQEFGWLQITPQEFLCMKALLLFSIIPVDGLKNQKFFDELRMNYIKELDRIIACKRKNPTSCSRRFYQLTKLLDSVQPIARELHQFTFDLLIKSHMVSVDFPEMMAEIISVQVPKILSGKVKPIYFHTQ
Outline: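 With R1881 held at 0.5 nM (final), compound effects on MMTV-luciferase expression in MDA-kb2 cells were scored by luminescence after a 16 hr, 37C incubation.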

[9] = biological target: Estrogen receptor (Homo sapiens) (UniProt P03372); experiment: qHTS assay to identify small molecule antagonists of the estrogen receptor alpha (ER-alpha) signaling pathway using the BG1 cell line in the presence of 0.1 nM 17-beta-estradiol (AID 1259244); further: nearly all actives have a fitted effect of over 50% in size; further: potency means the concentration at half of the fitted maximal effect
Chain of Estrogen receptor (Homo sapiens) (P03372 whole entry, looked up): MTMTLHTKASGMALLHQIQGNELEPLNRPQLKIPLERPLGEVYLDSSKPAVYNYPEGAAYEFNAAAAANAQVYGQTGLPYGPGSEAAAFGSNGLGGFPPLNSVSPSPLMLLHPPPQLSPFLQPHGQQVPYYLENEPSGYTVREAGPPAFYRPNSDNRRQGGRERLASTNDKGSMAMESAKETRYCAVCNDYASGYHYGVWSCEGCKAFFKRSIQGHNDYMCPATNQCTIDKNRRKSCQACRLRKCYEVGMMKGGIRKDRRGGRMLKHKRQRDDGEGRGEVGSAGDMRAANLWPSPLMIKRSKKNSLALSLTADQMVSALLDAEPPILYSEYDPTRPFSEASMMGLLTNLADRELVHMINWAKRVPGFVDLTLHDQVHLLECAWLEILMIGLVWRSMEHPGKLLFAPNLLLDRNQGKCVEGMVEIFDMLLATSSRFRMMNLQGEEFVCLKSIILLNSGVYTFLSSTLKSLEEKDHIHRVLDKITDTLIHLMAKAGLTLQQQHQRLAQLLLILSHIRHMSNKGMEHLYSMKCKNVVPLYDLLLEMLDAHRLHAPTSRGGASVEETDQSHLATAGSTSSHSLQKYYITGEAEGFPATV
Outline: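 Compounds were tested against 0.1 nM (final) 17beta-estradiol in VM7Luc4E2 cells, which express full-length ER-alpha and an ERE-luciferase reporter; luminescence was recorded following 22 h exposure.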

[10] = qHTS assay to identify small molecule HDAC inhibitors - cell viability counter screen (AID 1259365)
Outline: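 Viability readout: CellTiter-Glo luminescence. Wild-type HCT-116 cells, 2hr compound treatment following overnight attachment at 37 C.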

[11] = qHTS assay to identify small molecule agonists of the sonic hedgehog signaling (Shh) pathway - cell viability counter screen (AID 1259366); further: nearly all actives have a fitted effect of over 50% in size; further: potency means the concentration at half of the fitted maximal effect
Outline: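 Viability measured fluorometrically (CellTiter-Fluor, 1hr, 37C) in 3T3 Gli1-Luc reporter cells after 23hr compound exposure within a 24hr incubation at 37C/5% CO2.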

[12] = qHTS assay to identify small molecule antagonists of the sonic hedgehog signaling (Shh) pathway - cell viability counter screen (AID 1259367); further: nearly all actives have a fitted effect of over 55% in size; further: potency means the concentration at half of the fitted maximal effect
Outline: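 Cytotoxicity was assessed in parallel with Shh reporter activity by measuring live-cell protease fluorescence (CellTiter-Fluor) in NIH/3T3 cells stably carrying Gli1-Luc, treated with compound under conditioned medium stimulation for 23 hr plus 1 hr reagent incubation.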

[13] = qHTS assay to identify small molecule antagonists of the sonic hedgehog signaling (Shh) pathway (AID 1259369; calls by dose curve; further: nearly all actives have a fitted effect of over 45% in size; further: potency means the concentration at half of the fitted maximal effect)
Outline: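 NIH/3T3 stable Gli1-Luc clone, 2,000 cells/well, 4hr settle; cpd + conditioned medium 24hr; Luc reagent 30min RT; luminescence.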

[14] = biological target: Estrogen receptor beta (Homo sapiens) (UniProt Q92731); experiment: qHTS assay to identify small molecule agonists of the estrogen receptor beta (ER-beta) signaling pathway (AID 1259377; active means well fitted activation curve with a large enough effect in the signal ratio in the repeat runs, not every such curve was filed as active; the % refers to the signal ratio)
Chain of Estrogen receptor beta (Homo sapiens) (Q92731 whole entry, looked up): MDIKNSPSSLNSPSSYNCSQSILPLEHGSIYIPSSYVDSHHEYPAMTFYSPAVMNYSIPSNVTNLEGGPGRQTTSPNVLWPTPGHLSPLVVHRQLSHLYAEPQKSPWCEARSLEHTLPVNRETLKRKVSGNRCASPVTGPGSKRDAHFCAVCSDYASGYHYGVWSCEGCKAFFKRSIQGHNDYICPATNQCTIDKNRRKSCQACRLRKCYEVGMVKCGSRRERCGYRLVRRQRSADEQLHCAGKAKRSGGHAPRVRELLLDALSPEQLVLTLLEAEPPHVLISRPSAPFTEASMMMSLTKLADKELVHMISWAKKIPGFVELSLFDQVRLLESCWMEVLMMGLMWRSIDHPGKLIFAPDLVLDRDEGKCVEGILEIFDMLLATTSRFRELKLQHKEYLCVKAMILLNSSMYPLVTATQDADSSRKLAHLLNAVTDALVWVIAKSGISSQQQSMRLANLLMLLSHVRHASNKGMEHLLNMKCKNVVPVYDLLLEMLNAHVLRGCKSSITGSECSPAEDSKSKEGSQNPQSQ
Outline: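 A UAS-controlled beta-lactamase reporter in ER-beta-UAS-bla HEK293T cells reports receptor activation. Compounds act for 16 hr at 37C in 2% charcoal-stripped serum, and a FRET substrate is read by fluorescence after 2 hours.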

[15] = biological target: Estrogen receptor beta (Homo sapiens) (UniProt Q92731); experiment: qHTS assay to identify small molecule antagonists of the estrogen receptor beta (ER-beta) signaling pathway (AID 1259378; active means well fitted inhibition curve with a large enough effect in the signal ratio in the repeat runs, not every such curve was filed as active; the % refers to the signal ratio; further: potency means the concentration at half of the fitted maximal effect)
Outline: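 ER-beta-UAS-bla HEK293T (GripTite) cells in 2% charcoal-stripped FBS medium were preincubated 6 hr at 37C, dosed with compound, then stimulated with 1 nM E2 (final) for 16 hr; beta-lactamase reporter read by B/G FRET fluorescence after 2 hr substrate loading.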

[16] = qHTS assay to identify small molecule agonists of the androgen receptor (AR) signaling pathway in the presence of an antagonist - cell viability counter screen (AID 1259379); further: nearly all actives have a fitted effect of over 25% in size; further: potency means the concentration at half of the fitted maximal effect;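 on activity change, negative = cytotoxicity: MDA-kb2 human breast cancer cells carrying an MMTV luciferase reporter; series mostly up to about 92 µM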
Outline: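 MDA-kb2 viability measured by CellTiter-Fluor fluorescence in the same wells as the luciferase signal; nilutamide 3.0uM final; 15-point compound titration; 16 hr at 37C.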

[17] = qHTS assay to identify small molecule agonists of the sonic hedgehog signaling (Shh) pathway (AID 1259368; calls by dose curve;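 further: NIH/3T3-derived 3T3Gli1-Luc cells carrying a stable Gli1-driven firefly luciferase reporter; series mostly up to about 92 µM; nearly all actives have a fitted effect of over 15% in size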)
Outline: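 Hedgehog pathway agonism scored by increased firefly luciferase luminescence in 3T3Gli1-Luc cells treated 24 hr at 37 C; detection used a 30 min room-temperature reagent incubation.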

[18] = qHTS assay to identify small molecule HDAC inhibitors (AID 1259364);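 further: wild-type HCT-116 cells with endogenous class I/II HDAC activity; top concentration of the series differs between compounds; nearly all actives have a fitted effect of over 45% in size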
Outline: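 Screening used wild-type human colon HCT-116 cells incubated overnight, dosed with compounds for 2 hours, and assayed with a homogeneous luminogenic HDAC I/II reagent for 30 minutes at room temperature.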

[19] = qHTS assay to identify small molecule phospholipidosis (PLD) inducers (AID 1259344; active means well fitted curve in the direction sought with a large enough effect; an effect the other way counts as inactive or inconclusive)
Outline: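 Cells (HepG2, 900 per well) attach for 4 h, receive LipidTOX Red and compound together, incubate 24 h at 37 C, are fixed 30 min with paraformaldehyde/Hoechst, then imaged at one site per well.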

[20] = qHTS RealTime-Glo MT Cell Viability Assay in HepG2 cells - 16 hour (AID 1224885); further: nearly all actives have a fitted effect of over 50% in size
Outline: as §1
On the % scale 0 is the no-effect control and ±100 the full control effect.

O=c1cc[nH]cc1
inactive: Potency [1] | Potency [2] | Potency [3] | Potency [4] | Potency [5] | Potency [6] | Potency [7] | Potency [8] | Potency [9] | Potency [10] | Potency [11] | Potency [12] | Potency [13] | outcome [14] | Potency [15] | Potency [16]

SC1CCCCC1
inactive: Potency [1] | Potency [2] | Potency [3] | Potency [4] | Potency [5] | Potency [6] | Potency [7] | Potency [10] | Potency [11] | Potency [12] | Potency [17] | Potency [13] | outcome [14] | Potency [15] | Potency [16]

O=C1CCCCCCCCCCCCCC1
active: Potency [3] 43.6 µM
inactive: Potency [1] | Potency [2] | Potency [4] | Potency [5] | Potency [7] | Potency [10] | Potency [11] | Potency [12] | Potency [17] | Potency [13] | outcome [14] | Potency [15] | Potency [16]

CCC1(C)C(=O)N(Cl)C(=O)N1Cl (stereo not given)
inactive: Potency [1] | Potency [2] | Potency [3] | Potency [4] | Potency [5] | Potency [7] | Potency [8] | Potency [9] | Potency [18] | Potency [10] | Potency [11] | Potency [12] | Potency [17] | Potency [13] | Potency [15]

C=CCc1cc(S(=O)(=O)c2ccc(O)c(CC=C)c2)ccc1O
active: Potency [1] 27.5 µM | Potency [2] 24.5 µM | Potency [9] 61.1 µM | Potency [12] 24.3 µM
inactive: Potency [3] | Potency [5] | Potency [6] | Potency [7] | Potency [8] | Potency [18] | Potency [10] | Potency [17] | Potency [13]

Nc1cc([N+](=O)[O-])cc(Cl)c1O
inactive: Potency [1] | Potency [2] | Potency [3] | Potency [4] | Potency [5] | Potency [6] | Potency [7] | Potency [9] | Potency [18] | Potency [10] | Potency [12] | Potency [17] | Potency [13] | outcome [14]

COc1cc(/C=C/C(=O)CC(=O)/C=C/c2ccc(O)c(OC)c2)ccc1O
inactive: Potency [6] | Potency [19] | Potency [18]
active: Potency [1] 31.1 µM | Potency [2] 6.96 µM | Potency [3] 49.3 µM | Potency [5] 49.3 µM | Potency [8] 15.4 µM | Potency [11] 30.8 µM | Potency [12] 24.5 µM | Potency [13] 8.69 µM | Potency [16] 54.8 µM

O=S(=O)(c1ccc(OCc2ccccc2)cc1)c1ccccc1O
inactive: Potency [20] | Potency [3] | Potency [4] | Potency [5] | Potency [6] | Potency [7] | Potency [10] | Potency [11]
active: Potency [9] 27.3 µM

Cc1cc(F)ccc1-c1cc(N2CC[C@@H](O)[C@H]2CO)ncc1N(C)C(=O)C(C)(C)c1cc(C(F)(F)F)cc(C(F)(F)F)c1
active: Potency [1] 17.1 µM | Potency [2] 34.1 µM | Potency [4] 1.71 µM | Potency [8] 38 µM | Potency [11] 42.6 µM | Potency [15] 19 µM | Potency [16] 53.6 µM
inactive: Potency [6] | Potency [7] | Potency [18] | Potency [10] | Potency [17]

O=C(O)C[C@H](O)C[C@H](O)/C=C/c1c(C2CC2)nc2ccccc2c1-c1ccc(F)cc1
inactive: activity change, negative = cytotoxicity [1] -0.416% [at 15.8 µM] | activity change, negative = cytotoxicity [2] 5.42% [at 15.8 µM] | activity change [3] 2.31% [at 15.8 µM, stronger effect = higher value] | activity change, negative = cytotoxicity [4] -0.353% [at 15.8 µM] | cytotoxicity increase [5] -9.83% [at 15.8 µM] | viability change, negative = cytotoxic [7] -6.18% [at 19 µM] | activity, negative = inhibition [8] 31.2% [at 19 µM] | activity change, negative = inhibition [9] 17.2% [at 19 µM] | Potency [19] | activity change, negative = cytotoxicity [10] 0.738% [at 19 µM] | viability change, negative = cytotoxic [11] -7.99% [at 19 µM] | viability change, negative = cytotoxic [12] -0.451% [at 19 µM] | activity change [17] -2.24% [at 18.9 µM, stronger effect = higher value] | activity change, negative = inhibition [13] -28% [at 19 µM] | activity change, negative = cytotoxicity [16] 0.182% [at 19 µM]

CN[C@H]1CC[C@@H](c2ccc(Cl)c(Cl)c2)c2ccc(S(N)(=O)=O)cc21
active: Potency [1] 21.9 µM | Potency [2] 38.9 µM | Potency [3] 24.5 µM | Potency [8] 30.6 µM | Potency [9] 61.1 µM | Potency [11] 30.6 µM | Potency [12] 61.1 µM | Potency [13] 3.06 µM | Potency [15] 24.3 µM
inactive: Potency [6] | Potency [18] | Potency [10] | Potency [17]

CO[Si](OC)(c1ccccc1)c1ccccc1
inactive: Potency [1] | Potency [2] | Potency [3] | Potency [4] | Potency [5] | Potency [7] | Potency [18] | Potency [10] | Potency [15]
active: Potency [12] 43.3 µM | Potency [13] 21.7 µM

CN1CCN(c2ccccc2/C=C2\SCCN(c3ccc(Cl)c(Cl)c3)C2=O)CC1
inactive: Potency [4] | Potency [6] | Potency [9] | Potency [18] | Potency [17]
active: Potency [1] 12.3 µM | Potency [2] 12.3 µM | Potency [3] 49 µM | Potency [7] 48.6 µM | Potency [11] 27.3 µM | Potency [12] 54.5 µM | Potency [13] 5.45 µM | Potency [16] 48.6 µM

CN1CCN(CCCN2c3ccccc3Sc3ccc(C(F)(F)F)cc32)CC1
inactive: Potency [18] | Potency [10] | Potency [12] | Potency [17]
active: Potency [1] 23.9 µM | Potency [2] 23.9 µM | Potency [3] 23.9 µM | Potency [11] 26.6 µM | Potency [13] 10.6 µM

CCCCCCCC/C=C\CCCCCCCC(=O)N(CCO)CCO
inactive: Potency [4] | Potency [5] | Potency [6] | Potency [7] | Potency [10] | Potency [11] | Potency [12] | Potency [17]
active: Potency [1] 43.5 µM | Potency [2] 43.5 µM | Potency [9] 30.5 µM | Potency [13] 15.3 µM

CCOC=C(C(=O)OCC)C(=O)OCC
inactive: Potency [1] | Potency [2] | Potency [3] | Potency [4] | Potency [5] | Potency [6] | Potency [7] | Potency [8] | Potency [9] | Potency [18] | Potency [10] | Potency [11] | Potency [12] | Potency [17] | Potency [13] | Potency [15] | Potency [16]
